From PubChem BioAssay (EPA / NIEHS)
The source made the active and inactive calls. The calls were made as follows: active = hit-call score of the fitted dose curve at least 0.9, where 1 is the maximum; inactive = score below 0.9.

Columns and labels:
Details in all cases: mRNA level, 48 h; actives raise or lower the signal
[1] = read-out: Alpha-fetoprotein (AFP) gene, AFP (gene 174); assay: LTEA_HepaRG_AFP: Life Technologies and Expression Analysis (LTEA) Assay for Alpha-fetoprotein (AFP) gene using HepaRG (AID 2283472)
Method in brief: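 Differentiated human HepaRG cells exposed 48 h in serum-free induction medium, 8-point half-log series from 100 uM in 0.5% DMSO, duplicate. AFP mRNA by qRT-PCR, normalized to ACTB, GAPDH, POLR2A; bidirectional fit vs DMSO.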

BCL2L11 (gene 10018) = assay: LTEA_HepaRG_BCL2L11: Life Technologies and Expression Analysis (LTEA) Assay for Bcl-2 (BCL2L11) gene using HepaRG (AID 2283473)
Method in brief: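 Cells were plated, cultured 48 h, switched to serum-free induction medium, then dosed in duplicate for 48 h at eight half-log concentrations up to 100 uM. Lysates underwent RNA isolation and TaqMan qRT-PCR; gain or loss versus DMSO was fitted.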

[2] = read-out: Apolipoprotein A-V (APOA5) gene, APOA5 (gene 116519); assay: LTEA_HepaRG_APOA5: Life Technologies and Expression Analysis (LTEA) Assay for Apolipoprotein A-V (APOA5) gene using HepaRG (AID 2283474)
Method in brief: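 Human liver HepaRG cells are treated 48 h with test chemicals (100 uM top, half-log dilutions, 0.5% DMSO). APOA5 mRNA induction or loss is measured by qRT-PCR relative to vehicle.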

[3] = read-out: Apoptosis regulator Bcl-2 (Homo sapiens) (UniProt P10415); assay: LTEA_HepaRG_BCL2: Life Technologies and Expression Analysis (LTEA) Assay for Bcl-2 gene using HepaRG (AID 2283475)
Method in brief: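 Differentiated human HepaRG cells in serum-free induction medium exposed 48 h, in duplicate, to 8-point half-log series from 100 uM in 0.5% DMSO. BCL2 mRNA by qRT-PCR (TaqMan/Fluidigm), normalized to ACTB, GAPDH, POLR2A; bidirectional fit against DMSO.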

[4] = read-out: Bcl-2 (BID) gene, BID (gene 637); assay: LTEA_HepaRG_BID: Life Technologies and Expression Analysis (LTEA) Assay for Bcl-2 (BID) gene using HepaRG (AID 2283476)
Method in brief: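 Gene expression by qRT-PCR in HepaRG cells after 48 h exposure, duplicate wells, eight half-log concentrations topping at 100 uM in 0.5% DMSO. Normalized to ACTB, GAPDH, POLR2A; bidirectional fitting relative to DMSO.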

Caspase-3 (Homo sapiens) = Caspase-3 (Homo sapiens) (UniProt P42574); assay: LTEA_HepaRG_CASP3: Life Technologies and Expression Analysis (LTEA) Assay for cysteine-aspartic acid protease (CASP3) using HepaRG (AID 2283477)
Chain of Caspase-3 (Homo sapiens) (P42574 whole entry, looked up): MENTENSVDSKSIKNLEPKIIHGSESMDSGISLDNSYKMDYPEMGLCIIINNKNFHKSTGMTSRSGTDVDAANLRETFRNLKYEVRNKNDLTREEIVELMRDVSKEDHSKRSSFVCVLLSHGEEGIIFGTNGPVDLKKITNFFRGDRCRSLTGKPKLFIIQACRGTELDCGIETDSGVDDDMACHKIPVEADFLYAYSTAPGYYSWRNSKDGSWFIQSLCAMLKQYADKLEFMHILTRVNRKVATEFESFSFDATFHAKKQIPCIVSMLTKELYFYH
Method in brief: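 In HepaRG liver cells dosed for 48 h at up to 100 uM (eight-point, duplicate), CASP3 expression changes are scored by qRT-PCR. Activity is fitted in both directions with 0.5% DMSO as baseline.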

[5] = read-out: Cytochrome P450 (CYP24A1), CYP24A1 (gene 1591); assay: LTEA_HepaRG_CYP24A1: Life Technologies and Expression Analysis (LTEA) Assay for Cytochrome P450 (CYP24A1) using HepaRG (AID 2283478)
Method in brief: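 Human liver HepaRG cultures receive each chemical for 48 h across an eight-point half-log series topping at 100 uM in 0.5% DMSO. Induction or suppression of CYP24A1 mRNA is scored relative to vehicle after housekeeping-gene normalization.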

[6] = read-out: Cytochrome P450 (CYP1A2), CYP1A2 (gene 1544); assay: LTEA_HepaRG_CYP1A2: Life Technologies and Expression Analysis (LTEA) Assay for Cytochrome P450 (CYP1A2) using HepaRG (AID 2283479)
Method in brief: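 Assesses CYP1A2 mRNA in human HepaRG liver cells after 48 h chemical exposure at up to 100 uM. Values come from qRT-PCR with bidirectional curve fitting relative to DMSO.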

[7] = read-out: cysteine-aspartic acid protease (CASP8), CASP8 (gene 841); assay: LTEA_HepaRG_CASP8: Life Technologies and Expression Analysis (LTEA) Assay for cysteine-aspartic acid protease (CASP8) using HepaRG (AID 2283480)
Method in brief: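 Differentiated human HepaRG cells, plated 48 h then switched to serum-free induction medium, were exposed in duplicate for 48 h to 8 half-log concentrations up to 100 uM in 0.5% DMSO. CASP8 mRNA was quantified by qRT-PCR, normalized to ACTB/GAPDH/POLR2A.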

[8] = read-out: Cytochrome P450 (CYP2B6), CYP2B6 (gene 1555); assay: LTEA_HepaRG_CYP2B6: Life Technologies and Expression Analysis (LTEA) Assay for Cytochrome P450 (CYP2B6) using HepaRG (AID 2283481)
Method in brief: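 Using 48 h treatment of HepaRG cells in serum-free induction medium, concentrations spanned half-log steps from 100 uM in 0.5% DMSO vehicle. CYP2B6 mRNA induction or loss is scored by qRT-PCR against DMSO.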

[9] = read-out: Cytochrome P450 2C19 (Homo sapiens) (UniProt P33261); assay: LTEA_HepaRG_CYP2C19: Life Technologies and Expression Analysis (LTEA) Assay for CYP2C19 using HepaRG (AID 2283482)
Method in brief: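 Human HepaRG liver cells received test chemicals for 48 h (highest 100 uM, half-log dilutions in 0.5% DMSO). CYP2C19 mRNA induction or loss is read by multiplexed qRT-PCR and fitted in both directions versus vehicle.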

CYP2C8 (gene 1558) = assay: LTEA_HepaRG_CYP2C8: Life Technologies and Expression Analysis (LTEA) Assay for CYP2C8 using HepaRG (AID 2283483)
Method in brief: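 Differentiated human HepaRG cells were exposed for 48 h in serum-free induction medium to eight half-log concentrations up to 100 uM in 0.5% DMSO, in duplicate. CYP2C8 mRNA was measured by TaqMan qRT-PCR, normalized to ACTB, GAPDH and POLR2A, and fitted bidirectionally against DMSO.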

CYP2C9 (gene 1559) = assay: LTEA_HepaRG_CYP2C9: Life Technologies and Expression Analysis (LTEA) Assay for CYP2C9 using HepaRG (AID 2283484)
Method in brief: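 Differentiated human HepaRG cells were exposed 48 h in serum-free induction medium to eight half-log concentrations up to 100 uM in 0.5% DMSO. CYP2C9 mRNA was measured by qRT-PCR, normalized to ACTB, GAPDH and POLR2A, and fitted bidirectionally against DMSO.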

CYP2E1 (gene 1571) = assay: LTEA_HepaRG_CYP2E1: Life Technologies and Expression Analysis (LTEA) Assay for CYP2E1 using HepaRG (AID 2283485)
Method in brief: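 HepaRG cells, plated 48 h, then exposed 48 h in serum-free induction medium to eight half-log concentrations from 100 uM in 0.5% DMSO, duplicate. CYP2E1 mRNA by qRT-PCR, normalized to ACTB/GAPDH/POLR2A; bidirectional fit versus DMSO.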

CYP4A11 (gene 1579) = assay: LTEA_HepaRG_CYP4A11: Life Technologies and Expression Analysis (LTEA) Assay for CYP4A11 using HepaRG (AID 2283486)
Method in brief: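 Readout is CYP4A11 mRNA induction or suppression (qRT-PCR, ACTB/GAPDH/POLR2A normalization) in human HepaRG cells after 48 h chemical treatment, concentrations to 100 uM in 0.5% DMSO, fitted bidirectionally against vehicle.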

[10] = read-out: Cytochrome P450 3A4 (Homo sapiens) (UniProt P08684); assay: LTEA_HepaRG_CYP3A4: Life Technologies and Expression Analysis (LTEA) Assay for CYP3A4 using HepaRG (AID 2283487)
Method in brief: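 Differentiated HepaRG cells, plated 48 h, then dosed 48 h in serum-free induction medium with 0.5% DMSO, 8 half-log concentrations up to 100 uM, duplicate. CYP3A4 mRNA by qRT-PCR, normalized to ACTB/GAPDH/POLR2A; bidirectional fit versus DMSO.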

[11] = read-out: DNA damage-inducible transcript 3 (DDIT3), DDIT3 (gene 1649); assay: LTEA_HepaRG_DDIT3: Life Technologies and Expression Analysis (LTEA) Assay for DNA damage-inducible transcript 3 (DDIT3) using HepaRG (AID 2283488)
Method in brief: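 HepaRG cells, 48 h after plating, exposed 48 h in serum-free induction medium to 8 half-log concentrations up to 100 uM in 0.5% DMSO, in duplicate. DDIT3 mRNA measured by TaqMan qRT-PCR, normalized to ACTB, GAPDH and POLR2A. Fitted bidirectionally against DMSO.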

[12] = read-out: Early growth response protein 1 (EGR1) transcription factor, EGR1 (gene 1958); assay: LTEA_HepaRG_EGR1: Life Technologies and Expression Analysis (LTEA) Assay for Early growth response protein 1 (EGR1) transcription factor using HepaRG (AID 2283490)
Method in brief: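 Differentiated human HepaRG cells in serum-free induction medium were exposed in duplicate for 48 h to eight concentrations (top 100 uM, half-log steps) in 0.5% DMSO. EGR1 mRNA was quantified by qRT-PCR, normalized to ACTB, GAPDH and POLR2A, and fitted bidirectionally versus DMSO.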

[13] = read-out: Ezrin (EZR), EZR (gene 7430); assay: LTEA_HepaRG_EZR: Life Technologies and Expression Analysis (LTEA) Assay for Ezrin (EZR) using HepaRG (AID 2283491)
Method in brief: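 EZR transcript levels came from Fluidigm qRT-PCR and were normalized to three housekeeping genes after 48 h chemical exposure of HepaRG cells. Dosing used an 8-point half-log series with a 100 uM top concentration in 0.5% DMSO, tested in duplicate; both directions were fitted versus vehicle.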

[14] = read-out: Pro-epidermal growth factor (Homo sapiens) (UniProt P01133); assay: LTEA_HepaRG_EGF: Life Technologies and Expression Analysis (LTEA) Assay for Epidermal growth factor (EGF) using HepaRG (AID 2283489)
Method in brief: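 EGF expression changes in human HepaRG cells are scored by bidirectional fitting relative to 0.5% DMSO controls. Chemicals are tested at eight half-log concentrations up to 100 uM for 48 h in serum-free induction medium.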

Chain of Cytochrome P450 2C19 (Homo sapiens) (P33261 whole entry, looked up): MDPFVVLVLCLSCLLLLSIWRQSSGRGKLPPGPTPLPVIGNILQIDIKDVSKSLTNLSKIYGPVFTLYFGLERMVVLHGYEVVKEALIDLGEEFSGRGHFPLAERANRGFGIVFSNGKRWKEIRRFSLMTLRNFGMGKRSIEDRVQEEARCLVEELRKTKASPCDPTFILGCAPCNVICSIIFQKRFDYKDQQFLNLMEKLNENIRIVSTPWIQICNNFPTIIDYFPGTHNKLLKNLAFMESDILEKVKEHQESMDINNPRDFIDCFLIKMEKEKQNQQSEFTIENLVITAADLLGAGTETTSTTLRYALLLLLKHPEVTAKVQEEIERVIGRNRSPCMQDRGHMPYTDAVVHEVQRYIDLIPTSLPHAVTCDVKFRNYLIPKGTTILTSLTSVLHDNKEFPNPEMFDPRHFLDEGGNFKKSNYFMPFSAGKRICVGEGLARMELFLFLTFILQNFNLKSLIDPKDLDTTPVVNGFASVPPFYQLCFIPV
Chain of Apoptosis regulator Bcl-2 (Homo sapiens) (P10415 whole entry, looked up): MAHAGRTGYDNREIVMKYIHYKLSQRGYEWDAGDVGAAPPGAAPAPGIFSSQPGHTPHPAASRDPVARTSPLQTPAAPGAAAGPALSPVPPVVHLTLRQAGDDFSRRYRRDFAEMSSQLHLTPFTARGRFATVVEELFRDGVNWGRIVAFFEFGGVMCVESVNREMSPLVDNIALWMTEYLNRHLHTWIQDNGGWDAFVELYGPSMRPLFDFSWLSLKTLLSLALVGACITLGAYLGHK
Chain of Cytochrome P450 3A4 (Homo sapiens) (P08684 whole entry, looked up): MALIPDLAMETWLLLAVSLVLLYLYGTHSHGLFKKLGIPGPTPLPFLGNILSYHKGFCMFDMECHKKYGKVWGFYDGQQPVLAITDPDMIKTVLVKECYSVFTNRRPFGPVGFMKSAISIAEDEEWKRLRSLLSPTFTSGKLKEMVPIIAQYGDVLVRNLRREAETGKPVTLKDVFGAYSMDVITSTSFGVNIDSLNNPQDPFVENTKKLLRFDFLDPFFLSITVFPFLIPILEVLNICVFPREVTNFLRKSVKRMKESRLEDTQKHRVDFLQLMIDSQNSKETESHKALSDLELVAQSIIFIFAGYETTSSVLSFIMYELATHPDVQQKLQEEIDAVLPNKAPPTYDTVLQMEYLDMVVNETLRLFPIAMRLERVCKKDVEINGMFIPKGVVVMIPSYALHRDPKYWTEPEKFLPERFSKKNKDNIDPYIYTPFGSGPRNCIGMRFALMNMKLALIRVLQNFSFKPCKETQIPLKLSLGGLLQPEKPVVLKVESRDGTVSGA

c1ccc2c(c1)-c1cccc3cccc-2c13
outcome [1]: inactive
outcome (BCL2L11 (gene 10018)): inactive
outcome [2]: inactive
outcome [3]: inactive
outcome [4]: inactive
outcome (Caspase-3 (Homo sapiens)): inactive
outcome [5]: inactive
AC50 [6]: 50 µM (active)
outcome [7]: inactive
AC50 [8]: 5.03 µM (active)
AC50 [9]: 9.15 µM (active)
outcome (CYP2C8 (gene 1558)): inactive
outcome (CYP2C9 (gene 1559)): inactive
AC50 (CYP2E1 (gene 1571)): 34.6 µM (active)
outcome (CYP4A11 (gene 1579)): inactive
AC50 [10]: 18 µM (active)
outcome [11]: inactive
outcome [12]: inactive
outcome [13]: inactive

Nc1ccc([N+](=O)[O-])cc1
outcome [1]: inactive
outcome (BCL2L11 (gene 10018)): inactive
outcome [2]: inactive
outcome [3]: inactive
outcome [4]: inactive
outcome (Caspase-3 (Homo sapiens)): inactive
outcome [5]: inactive
AC50 [6]: 39.3 µM (active)
outcome [7]: inactive
outcome [8]: inactive
outcome [9]: inactive
outcome (CYP2C8 (gene 1558)): inactive
outcome (CYP2C9 (gene 1559)): inactive
outcome (CYP2E1 (gene 1571)): inactive
outcome (CYP4A11 (gene 1579)): inactive
outcome [11]: inactive
outcome [14]: inactive
outcome [12]: inactive
outcome [13]: inactive

CC(C)(OOC(C)(C)c1ccccc1)c1ccccc1
outcome [1]: inactive
outcome (BCL2L11 (gene 10018)): inactive
outcome [2]: inactive
outcome [3]: inactive
outcome [4]: inactive
outcome (Caspase-3 (Homo sapiens)): inactive
outcome [5]: inactive
outcome [6]: inactive
outcome [7]: inactive
AC50 [8]: 7.24 µM (active)
AC50 [9]: 30 µM (active)
AC50 (CYP2C8 (gene 1558)): 25.4 µM (active)
outcome (CYP2C9 (gene 1559)): inactive
AC50 (CYP2E1 (gene 1571)): 35.1 µM (active)
outcome (CYP4A11 (gene 1579)): inactive
AC50 [10]: 23.9 µM (active)
outcome [11]: inactive
outcome [14]: inactive
outcome [12]: inactive
outcome [13]: inactive

CN(C)c1ccc(C(=O)c2ccc(N(C)C)cc2)cc1
AC50 [1]: 50 µM (active)
outcome (BCL2L11 (gene 10018)): inactive
outcome [2]: inactive
AC50 [3]: 8.06 µM (active)
outcome [4]: inactive
outcome (Caspase-3 (Homo sapiens)): inactive
outcome [5]: inactive
AC50 [6]: 12.1 µM (active)
outcome [7]: inactive
AC50 [8]: 12.2 µM (active)
outcome [9]: inactive
outcome (CYP2C8 (gene 1558)): inactive
outcome (CYP2C9 (gene 1559)): inactive
AC50 (CYP2E1 (gene 1571)): 50 µM (active)
AC50 (CYP4A11 (gene 1579)): 50 µM (active)
outcome [11]: inactive
outcome [14]: inactive
outcome [12]: inactive
outcome [13]: inactive
